# Only some compounds are listed: those with a hit (about 2.3% of all), similar ones and a draw of the others.
# Jurkat NFkB inh: inhibitors of the PMA/ionomycin-induced NF-kB reporter in Jurkat cells; PMA/ionomycin-induced NF-kB luciferase reporter, luminescence; inhibition, % at 4 µM; 0.53% of 330,000 active; AID 435003; in the data active means inhibition above about 50%
# Shn3 inh set2: reduces Shn3 3'UTR luciferase signal in osteoblasts | Clone20 osteoblast Shn3 3'UTR firefly luciferase, 24 h | inhibition, % at 12.5 µM | 0.52% of 360,000 active | AID 588674;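 active means mean inhibition of at least 75% with every replicate also reaching 75%; inconclusive means mean inhibition at least 75% but some replicate below; inactive means mean inhibition below 75%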;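 further: 0% = median of neutral control wells and 100% = pilot-screen positive control compound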
# aSyn UTR inh: MLPCN primary screen, SNCA 5' untranslated region. alpha-synuclein 5'UTR reporter, inhibitor activity. inhibition, % (tested at 7.5 µM). 0.82% of 300,000 active; in the data active means inhibition above about 60%; inconclusive means no clear call, values can overlap the other calls;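 further: H4 neuroglioblastoma cells stably carrying SNCA 5'UTR luciferase fusion; 0% = DMSO wells and 100% = positive control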
# Gli-Sufu antag: Gli-Sufu pathway antagonism | inhibition, % at 5 µM | AID 588413 | 0.74% of 340,000 active | Sufu-KO-LIGHT fibroblasts, Gli luciferase reporter luminescence;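 active means inhibition above about 55%, limit read from the data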;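 further: 0% = DMSO-treated cells and 100% = wells with medium but no cells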
# TAG inh: reduces triacylglycerol accumulation in H9c2 cells | Nile Red lipid (TAG) fluorescence; cells loaded with 200 µM oleic acid | inhibition, % at 12.5 µM | 0.66% of 230,000 active;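 active means pattern-corrected inhibition of lipid staining of at least 50% with the nuclear-stain viability signal not falling by more than 50%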;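 further: 0% = DMSO wells and 100% = triacsin C control wells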
# 697 NFkB inh: lowers PMA/ionomycin-induced NF-kB signal in 697 B cells. 697 B-cell NF-kB luciferase reporter, 16 h. inhibition, % at 4 µM. 0.33% of 330,000 active. AID 435022; in the data active means inhibition above about 35%
# 697 NFkB conf: lowers PMA/ionomycin-induced NF-kB signal in 697 B cells; inhibition, % at 4 µM; shares compounds with 697 NFkB inh; AID 449746; 697 B-cell NF-kB luciferase, 16 h; 35% of 2,000 active; in the data active means inhibition mostly above about 28%, no sharp cut-off; inactive means mostly below about 22%
# Numbers without * were called inactive; i = inactive; ? = inconclusive; . = not tested or not shown.
SMILES,Jurkat NFkB inh,Shn3 inh set2,aSyn UTR inh,Gli-Sufu antag,TAG inh,697 NFkB inh,697 NFkB conf
COc1ccc(O)c(C(=O)CC(=O)c2ccc(F)cc2)c1,-132.8,11.8,73.3*,-110.3,-5.0,-295.6,-302.9
CCOC(=O)C1CCCN1C(=O)c1ccc(OC)c(Br)c1 (stereo not drawn),-9.1,10.9,-4.2,-1.2,-13.1,-7.2,.
CN(C)S(=O)(=O)c1ccc(NC(=O)N2CCN(c3ccccc3)CC2)cc1,-8.6,-2.6,2.0,23.4,-11.4,46.1*,28.7*
COc1ccc(C(CNS(=O)(=O)c2ccc(C)cc2)N2CCN(C)CC2)cc1 (stereo not drawn),-6.3,-26.1,-3.8,-9.8,9.1,-6.2,.
COc1ccc(C(=O)CC(=O)c2ccccc2O)cc1,-83.5,-51.2,-218.0,-38.6,-6.1,-104.9,.
Cc1cc(-c2csc3nc[nH]c(=S)c23)cc(C)c1C,2.1,-5.0,2.2,1.3,-0.1,35.5*,-22.2
Cc1ccc(S(=O)(=O)Nc2ccc(-c3cn4ccc(C)cc4n3)cc2)cc1,-6.9,-19.7,-16.7,10.8,.,-15.4,.
CCn1c(=O)cc(OCC(=O)N(C)C2CCCCC2)c2ccccc21,-2.1,-11.4,3.5,6.9,.,39.0*,43.9*
CCc1[nH]nc2c1C(c1ccc(Br)s1)C(C#N)=C(N)O2 (stereo not drawn),8.6,-18.5,.,19.4,-12.0,43.1*,22.6
Cc1ccccc1-c1nc2sc3c(c2c(=O)n1N)CCCC3,-99.8,-57.1,-52.1,33.7,-15.4,-275.8,-229.4
CC1C(=O)N(Cc2cn(CCC3OCCCO3)nn2)CCS(=O)(=O)N1Cc1ccc(-c2ccc(F)cc2)cc1 (stereo not drawn),.,15.8,.,.,4.2,.,.
O=S(=O)(c1ccc(Br)cc1Cl)N1CCN(CCO)CC1,7.4,-15.5,16.3,-0.5,-7.5,12.9,.
COc1ccc(Br)cc1S(=O)(=O)N1CCOCC1,-7.5,-3.0,9.4,6.0,-13.7,-10.7,.
COc1ccc(NS(=O)(=O)c2cc(NC(=O)c3nn(C)c(=O)c4ccccc34)ccc2OC)cc1,3.4,20.9,19.5,-1.4,-4.3,37.4*,22.1
Cc1ccc([C@H]2C[C@H](n3cc(-c4ccc(F)cc4)nn3)[C@@H](O)CN2C(=O)c2cccs2)cc1,.,3.3,.,.,2.4,.,.
O=C(O)CCSc1nnc(COc2ccc([N+](=O)[O-])cc2)n1-c1ccccc1,-12.5,-28.5,5.0,-3.7,10.2,-0.9,.
Cn1c(=N)n(CC(=O)c2ccc(Cl)c(Cl)c2)c2ccccc21,-76.9,27.2,80.8*,9.4,.,-439.3,-414.0
O=C(Nc1ccc(Cl)c(Cl)c1)c1ccc(Cl)c(Cl)c1,-70.0,-44.8,-101.7,-51.0,.,-91.4,.
Cn1c(=O)n(C)c2cc(/C=C3/NC(=O)N(Cc4ccccc4)C3=O)ccc21,11.3,13.6,-29.4,22.5,.,46.8*,26.6*
CCOc1cc(C(C#N)N2CCCCC2)ccc1OC (stereo not drawn),3.1,11.4,8.0,-3.0,.,18.2,.
CCC(C)NC(=O)CNC(=S)N(Cc1ccc(F)cc1)C1CCCCC1 (stereo not drawn),4.5,1.6,28.9,4.8,10.1,-7.4,.
COc1ccc2cc3c(N)nn(C(=O)c4ccc(F)cc4)c3nc2c1,22.0,1.0,-5.6,-21.5,17.2,1.5,.
COc1cc(C)nc(OCCNC(=O)COc2ccc(Cl)cc2Cl)n1,13.0,-15.2,7.6,8.9,9.6,7.6,.
CNC(=O)/C(C#N)=C/c1c(N(Cc2ccccc2)Cc2ccccc2)nc2ccccn2c1=O,11.3,13.5,22.1,-7.1,.,-20.7,.
CC(=O)Nc1ccc(NC(=O)c2ccccc2N(Cc2ccccc2)S(C)(=O)=O)cc1,6.3,-3.7,-8.8,7.5,-7.0,6.0,.
SMILES,Jurkat NFkB inh,Shn3 inh set2,aSyn UTR inh,Gli-Sufu antag,TAG inh,697 NFkB inh,697 NFkB conf
O=C(Nc1ccccc1)c1cc([N+](=O)[O-])ccc1Cl,2.6,14.8,-15.4,-4.8,-1.0,19.4,.
CC1(C)C=Cc2c(ccc3c2OC[C@H](c2ccc(O)cc2O)C3)O1,-55.0,-15.1,.,-39.2,6.1,-52.4,.
O=C(CCC1CCCC1)Nc1cc(Cl)ccc1N1CCOCC1,0.6,3.0,.,0.1,-4.4,18.1,.
CCOC(=O)C1CCN(C(=O)c2ccccc2NC(C)=O)CC1,11.3,-19.4,11.7,6.5,3.8,38.8*,7.5
O=C(Nc1ccc([N+](=O)[O-])cc1Cl)c1cc(Cl)ccc1O,-56.0,94.6*,.,56.0*,-7.9,i,i
COc1ccc(/C=C2\SC(=S)N(CCC(=O)Nc3ccc(O)cc3)C2=O)cc1,-2.0,-26.0,-12.5,-0.9,-2.2,47.5*,37.5*
O=C(Nc1cc(Sc2ccccn2)cc([N+](=O)[O-])c1)c1cccc(Cl)c1,0.7,0.4,18.9,7.1,-3.5,1.9,.
COc1ccc(-c2cc3cc(F)ccc3cn2)cc1,-5.6,-51.6,.,-117.6,-9.8,-254.7,-263.4
COc1ccc(-c2nsc(SCC(=O)Nc3cc(C)on3)n2)cc1,-34.5,4.2,-9.8,7.3,1.7,43.1*,29.6*
CCN(CC)CCOC(=O)/C=C/c1ccccc1,-11.4,-22.7,15.2,5.5,0.9,-1.5,.
Cc1nn(C)cc1CN1CCC(CO)(CCOc2ccccc2)CC1,-2.8,0.0,12.7,4.9,-10.6,43.1*,11.0
COc1cc(C(=O)Nc2nc(OC)c(-c3ccccc3)c(OC)n2)cc(OC)c1OC,19.1,25.0,29.9,2.2,.,37.8*,19.6
COc1ccc(OC)c(NC(=O)c2[nH]c(C)c(C(C)=O)c2C)c1,-2.7,-16.1,-85.0,-13.2,.,35.9*,33.5*
O=C(NCC(=O)N1CC=C(c2ccccc2)CC1)c1ccc(OC(F)F)cc1,0.5,15.5,.,18.1,-10.0,-2.7,.
O=C(N/N=C/c1cccnc1)c1cc(-c2ccccc2OCc2ccccc2)n[nH]1,21.7,.,-5.2,11.5,-15.6,35.0*,25.9*
O=C(Nc1ncccc1O)c1ccc(Cl)c(S(=O)(=O)N2CCCC2)c1,.,3.9,.,.,-2.5,.,.
COc1ccc(NC(=O)C(C)Sc2ccccc2)cc1 (stereo not drawn),-22.3,-22.1,-60.8,0.9,.,21.0,.
CC1CCc2nc(NC(=O)c3ccco3)sc2C1 (stereo not drawn),-46.4,48.7,88.1*,-46.8,-4.3,-263.6,-292.4
Cc1cc(C)c(C(=O)NC2CCCc3c2cnn3-c2cccc(C)c2C)o1 (stereo not drawn),20.4,29.5,23.9,1.5,-1.6,-276.1,-23.2
CCOC(=O)C1CCN(C/C=C/c2ccccc2OC)CC1,0.9,-10.9,-13.1,-5.2,.,37.6*,-1.7
O=C(Cc1ccccc1)Nc1cccc([N+](=O)[O-])c1,14.4,-21.2,-11.1,-5.9,.,5.4,.
CCN(CC(=O)Nc1c(F)cccc1F)C(=O)C1(c2ccccc2)CC1,7.1,10.5,21.1,11.2,-10.7,49.8*,19.2*
